Experimental data from PubChem BioAssay (NCATS).
Where “and” joins values, the source holds several entries; their conditions need not be identical. Equal entries are not always repeated. Results filed as inconclusive are left out. Calls of active or inactive are those of the source. The call rests on the fitted dose curve; in most records, active means well fitted curve in the direction sought with a large enough effect; inconclusive means small, poorly fitted or top-dose-only effect, or another doubt; inactive means no such curve, though single readings can be large; an effect the other way counts as inactive or inconclusive.

What was measured:
CRL-7250 = normal cell line; assay: Cytotoxic Profiling of Annotated Libraries Using Quantitative High-Throughput Screening (AID 1296008); conditions: Five cell lines viability, CellTiter-Glo ATP luminescence, 48-72 h; max response: hits give low values; further: nearly all actives have a fitted effect of over 60% in size; further: potency means the concentration at half of the fitted maximal effect; on max response: on the % scale 0 is the no-effect control and ±100 the full control effect
Method in brief: (§1)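 Cytotoxicity was measured as CellTiter-Glo ATP luminescence, read after 10 min at room temperature. Compound treatment of the cells lasted 48 or 72 hr at 37 degrees Celsius in a qHTS format.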

HEK293 = assay: as above; conditions: Five cell lines viability, CellTiter-Glo ATP luminescence, 48-72 h; max response: hits give low values
Method in brief: as §1

HaCat [1] = assay: as above; conditions: Five cell lines viability, CellTiter-Glo ATP luminescence, 48-72 h; max response: hits give low values
Method in brief: as §1

KB-3-1 = assay: as above; conditions: Five cell lines viability, CellTiter-Glo ATP luminescence, 48-72 h; max response: hits give low values
Method in brief: as §1

NIH3T3 [2] = assay: as above; conditions: Five cell lines viability, CellTiter-Glo ATP luminescence, 48-72 h; max response: hits give low values
Method in brief: as §1

HACAT [3] = assay: qHTS assay to identify novel small-molecules to repurpose for Merkel cell carcinoma treatment (AID 1296009); conditions: MCC and control cell lines, CellTiter-Glo viability, 72 h; at 44.8 µM (top of the series) unless noted; further: nearly all actives have a fitted effect of over 60% in size; further: potency means the concentration at half of the fitted maximal effect
Method in brief: (§2)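 72 hr, 37 degree celsius; NPC 8-pt / MIPE 11-pt dose response; compound pinned in DMSO; CellTiter-Glo, 10 min RT, luminescence; normalized to no-cell and DMSO controls.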

MCC-13 = assay: as above; conditions: MCC and control cell lines, CellTiter-Glo viability, 72 h; series mostly up to 46 µM
Method in brief: as §2

MCC-26 = assay: as above; conditions: MCC and control cell lines, CellTiter-Glo viability, 72 h; series mostly up to 46 µM
Method in brief: as §2

MKL-1 = assay: as above; conditions: MCC and control cell lines, CellTiter-Glo viability, 72 h; series mostly up to 46 µM
Method in brief: as §2

NIH3T3 [4] = assay: as above; conditions: MCC and control cell lines, CellTiter-Glo viability, 72 h; at 44.8 µM (top of the series) unless noted
Method in brief: as §2

C33A = assay: Primary qHTS to identify gynecologic anti-cancer compounds using libraries of approved drugs and bioactive compounds (AID 1345084); conditions: Gynecologic cancer cell panel viability, ATPlite luminescence, 48 h; series mostly up to 57.5 µM; further: on the % scale 0 is the no-effect control and ±100 the full control effect; nearly all actives have a fitted effect of over 55% in size
Method in brief: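 ATP-based viability (ATPlite), 1,000 cells/well, 16 h pre-incubation, 48 h compound at 37 C, 5% CO2, 15 min RT before read.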

MKL-2 = assay: qHTS assay to identify novel small-molecules to repurpose for Merkel cell carcinoma treatment (AID 1296009); conditions: MCC and control cell lines, CellTiter-Glo viability, 72 h; series mostly up to 46 µM; further: nearly all actives have a fitted effect of over 60% in size; further: potency means the concentration at half of the fitted maximal effect
Method in brief: as §2

UISO = assay: as above; conditions: MCC and control cell lines, CellTiter-Glo viability, 72 h; series mostly up to 46 µM
Method in brief: as §2

WaGa = assay: as above; conditions: MCC and control cell lines, CellTiter-Glo viability, 72 h; series mostly up to 46 µM
Method in brief: as §2

SC27B = assay: qHTS profiling for inhibitors of Plasmodium falciparum proliferation (AID 504749);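 further: 0% = DMSO vehicle and full inhibition = artemisinin control; nearly all actives have a fitted effect of over 60% in size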; conditions: P. falciparum in erythrocytes, SYBR Green DNA, 72 h; series mostly up to 28.7 µM
Method in brief: (§3)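 Infected RBCs, 0.3% parasitemia/2.5% Hct final; cpd 72 h, 37 C, 5% CO2; lysis buffer with saponin/triton/SYBR Green I, o/n RT dark; FI 485/535; norm. to artemisinin (0.29 uM) and DMSO.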

TAB109 = assay: as above; conditions: P. falciparum in erythrocytes, SYBR Green DNA, 72 h; series mostly up to 28.7 µM
Method in brief: as §3

TAB113 = assay: as above; conditions: P. falciparum in erythrocytes, SYBR Green DNA, 72 h; series mostly up to 28.7 µM
Method in brief: as §3

TAB165 = assay: as above; conditions: P. falciparum in erythrocytes, SYBR Green DNA, 72 h; series mostly up to 28.7 µM
Method in brief: as §3

W2 = assay: as above; conditions: P. falciparum in erythrocytes, SYBR Green DNA, 72 h; series mostly up to 28.7 µM
Method in brief: as §3

CN(C)C(=O)c1ccc(S(=O)(=O)c2ccc(NC(=O)[C@@](C)(O)C(F)(F)F)c(Cl)c2)cc1
inactive: max response (HaCat [1]) -8.31% | outcome (HaCat [1]) | max response (KB-3-1) -27.1% and -22.5% | outcome (NIH3T3 [2]) | outcome (HACAT [3]) | Potency (MCC-13) | Potency (MCC-26) | Potency (MKL-1) | outcome (NIH3T3 [4]) | Potency (C33A)
active: Potency (CRL-7250) 5.26 µM and 5.8 µM | Potency (HEK293) 3.72 µM

CCCC(CCC)C(=O)O
inactive: max response (CRL-7250) -7.38% and -1.13% | max response (HEK293) -7.93% and 2.58% | max response (HaCat [1]) 2.57% | outcome (HaCat [1]) | max response (KB-3-1) 5.52% and 6.84% | max response (NIH3T3 [2]) 0.659% | outcome (HACAT [3]) | Potency (MCC-13) | Potency (MCC-26) | Potency (MKL-1) | Potency (MKL-2) | Potency (UISO) | Potency (WaGa) | Potency (C33A)

CNCc1ccc(-c2[nH]c3cc(F)cc4c3c2CCNC4=O)cc1
inactive: outcome (CRL-7250) | max response (HaCat [1]) 4.8% | outcome (HaCat [1]) | max response (KB-3-1) 9.78% | max response (NIH3T3 [2]) -1.23% and -23.6% | outcome (HACAT [3]) | Potency (MCC-13) | Potency (MCC-26) | Potency (MKL-1) | Potency (WaGa) | Potency (C33A)
active: Potency (HEK293) 11.6 µM

CCC(C)n1ncn(-c2ccc(N3CCN(c4ccc(OC[C@H]5CO[C@](Cn6cncn6)(c6ccc(Cl)cc6Cl)O5)cc4)CC3)cc2)c1=O (stereo not given in full)
active: Potency (HEK293) 2.82 µM
inactive: max response (CRL-7250) -2.71% | max response (HaCat [1]) 1.24% | outcome (HaCat [1]) | max response (KB-3-1) -3.28% and -9.44% and -24.5% | max response (NIH3T3 [2]) -7.51% | outcome (HACAT [3]) | Potency (MCC-13) | Potency (MCC-26) | Potency (MKL-1) | Potency (MKL-2) | Potency (UISO) | Potency (WaGa) | Potency (C33A)

Clc1cccc(Cl)c1NC1=NCCN1
inactive: Potency (SC27B) | Potency (TAB109) | Potency (TAB113) | Potency (TAB165) | Potency (W2) | max response (CRL-7250) 0.663% and -4.74% | max response (HEK293) -3.7% and -4.57% | outcome (HaCat [1]) | outcome (KB-3-1) | outcome (NIH3T3 [2]) | outcome (HACAT [3]) | Potency (MCC-13) | Potency (MCC-26) | Potency (MKL-1) | Potency (MKL-2) | outcome (NIH3T3 [4]) | Potency (UISO) | Potency (WaGa) | Potency (C33A)

Cc1cc2c(F)c(Oc3ncnn4cc(OC[C@@H](C)O)c(C)c34)ccc2[nH]1
inactive: max response (CRL-7250) -47.3% | max response (HaCat [1]) -13.8% | Potency (MCC-13) | Potency (MCC-26) | Potency (MKL-1)
active: Potency (HEK293) 3.72 µM

CCOc1ccn(-c2ccc(F)cc2)c(=O)c1C(=O)Nc1ccc(Oc2ccnc(N)c2Cl)c(F)c1
inactive: max response (CRL-7250) -27.8% | Potency (MCC-13) | Potency (MCC-26) | Potency (MKL-1) | Potency (MKL-2) | Potency (WaGa) | Potency (C33A)
active: Potency (HEK293) 26.4 µM | Potency (HaCat [1]) 23.5 µM | Potency (KB-3-1) 13.2 µM

OCCn1cc(-c2cnc3nnn(Cc4ccc5ncccc5c4)c3n2)cn1
inactive: max response (CRL-7250) -20.1% | max response (HEK293) -13.9% | max response (HaCat [1]) -20.1% | max response (KB-3-1) 1.4% and -22% | max response (NIH3T3 [2]) -29.5% | Potency (MCC-13) | Potency (MCC-26) | Potency (MKL-1) | Potency (MKL-2) | Potency (UISO) | Potency (WaGa) | Potency (C33A)

O=C(O)[C@@H](c1ccc(OCc2ccc3ccccc3n2)cc1)C1CCCC1
inactive: max response (CRL-7250) -8.88% | max response (HEK293) -13% | max response (HaCat [1]) -16.3% | max response (KB-3-1) -4.52% | max response (NIH3T3 [2]) -0.267% | Potency (MCC-13) | Potency (MCC-26) | Potency (MKL-1) | Potency (MKL-2) | Potency (UISO) | Potency (WaGa)

CCn1c(-c2nonc2N)nc2cnc(Oc3cccc(NC(=O)c4ccc(OCCN5CCOCC5)cc4)c3)cc21
active: Potency (CRL-7250) 20.9 µM | Potency (HEK293) 11.8 µM | Potency (KB-3-1) 5.9 µM | Potency (NIH3T3 [2]) 14.8 µM
inactive: max response (HaCat [1]) -18.5% | Potency (MCC-26) | Potency (MKL-2)

O=C(c1cc(Cc2n[nH]c(=O)c3ccccc23)ccc1F)N1CCN(C(=O)C2CC2)CC1
active: Potency (CRL-7250) 9.35 µM | Potency (UISO) 16.6 µM
inactive: max response (HEK293) -77.6% | max response (HaCat [1]) -1.1% | max response (KB-3-1) -21.2% and -8.64% | max response (NIH3T3 [2]) -27.5% and -49.1% | Potency (MCC-13) | Potency (MCC-26) | Potency (MKL-1) | Potency (C33A)

Nc1nc2[nH]cc(CCc3ccc(C(=O)N[C@@H](CCC(=O)O)C(=O)O)cc3)c2c(=O)[nH]1
inactive: max response (CRL-7250) -1.95% | max response (KB-3-1) -20.9% and 0.617% | Potency (MCC-13) | Potency (MKL-1) | Potency (MKL-2)
active: Potency (HEK293) 1.48 µM | Potency (NIH3T3 [2]) 1.18 µM | Potency (WaGa) 2.35 µM

CCOc1ccc(Cc2cc([C@@H]3O[C@H](CO)[C@@H](O)[C@H](O)[C@@H]3O)ccc2Cl)cc1
inactive: max response (CRL-7250) -1.42% | max response (HEK293) 1.73% | outcome (HaCat [1]) | max response (KB-3-1) 6.49% | max response (NIH3T3 [2]) 1.42% | outcome (HACAT [3]) | Potency (MCC-13) | Potency (MCC-26) | Potency (MKL-2) | Potency (UISO)
